MazEF act – activators of E. coli MazEF toxin-antitoxin RNase, primary screen, biochemical, fluorescence, uHTS. Endoribonuclease toxin MazF (Escherichia coli (strain K12)), P0AE70. FAM/BHQ RNA-DNA oligo cleavage fluorescence, 5 h. activation, % at 20 µM. 350,000 tested, 0.32% active. AID 504720, 2011; in the data active = activation above about 50%
Target sequence (P0AE70 whole entry, looked up): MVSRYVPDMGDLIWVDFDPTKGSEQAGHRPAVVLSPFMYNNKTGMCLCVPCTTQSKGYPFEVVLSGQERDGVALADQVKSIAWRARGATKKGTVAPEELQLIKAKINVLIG
Mtb hypoxia inh – PubChem AID 1159583; fluorescence inhibition, % (concentration not given with the values); M. tuberculosis hypoxia-regulated fluorescent reporter, fluorescence; 300,000 tested, 0.1% active; in the data active = fluorescence inhibition mostly above about 23%, no sharp cut-off; inactive = mostly below about 17%
BH1578 lux ind – inducers of Vibrio cholerae quorum light production without autoinducers, primary screen, BH1578 luxS cqsA deficient, single point; V. cholerae BH1578 lux reporter, luminescence, 6 h; activation, % at 18.7 µM; 350,000 tested, 0.16% active; AID 588436, 2011; in the data active = activation mostly above about 9.7%, no sharp cut-off
SSB-PriA inh – inhibitors of Klebsiella pneumoniae PriA binding to SSB C-terminal tail, primary screen, biochemical, AlphaScreen; AlphaScreen SSBct-PriA binding, biotinylated peptide; inhibition, % at 33 µM; 430,000 tested, 0.6% active; in the data active = inhibition mostly above about 37%, no sharp cut-off; inactive = mostly below about 20%;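 note: plate controls were negative control peptide for no effect and reference peptide for full effect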
The depositor's hits bear a star; i = inactive; . = not tested or not shown; + = active, no number; ! = not active in a repeat. In the library only some 0.94% were active in any assay of this set; here they are far more common.

SMILES	MazEF act	Mtb hypoxia inh	BH1578 lux ind	SSB-PriA inh
Cc1nc2ccc3nc(NC(=O)COc4ccccc4F)sc3c2s1	.	.	.	2
O=[N+]([O-])c1ccc(N2CCCC2)cc1N1CCCC1	-2	13	6	47*
O=[N+]([O-])c1ccc(-n2cnc3ccccc32)c([N+](=O)[O-])c1	1	42*	1	-13
CCCCn1c(O)c(N=Nc2ccccn2)c2ccccc21	8	3	0	-7
CC1CCN(C2=C(NS(=O)(=O)c3ccccc3)C(=O)c3ccccc3C2=O)CC1	2	2	0	64*
Cc1sc2ncnc(SCC(=O)Nc3c(C)n(C)n(-c4ccccc4)c3=O)c2c1C	.	.	.	84*
COc1ccccc1C(CNC(=O)CN1C(=O)NC(C)(c2ccc3ccccc3c2)C1=O)N1CCCC1 (stereo not drawn)	6	30*	-1	1
Cc1cc(-c2nnc(NC(=O)Cc3ccc(S(C)(=O)=O)cc3)o2)n(C)n1	.	.	.	43*
Cc1cc(C)c(C)c(S(=O)(=O)Nc2ccc(C(=O)N3CC(C)OC(C)C3)cc2)c1C (stereo not drawn)	.	.	.	-12
N#CC(c1ccccc1)c1ccc2c(C(F)(F)F)cc(C(F)(F)F)nc2n1 (stereo not drawn)	-1	20	7	77*
Cn1c(C(=O)Nc2nc(-c3ccccn3)cs2)cc2ccccc21	.	.	.	93*
CCOc1ccc(-n2c(O)c(/C=C3\C=Nc4ccccc43)c(=O)[nH]c2=O)cc1	120*	-5	i	.
OC1(c2ccc(OC(F)F)cc2)CN(c2ccc(Br)cc2)C2=[N+]1CCS2 (stereo not drawn)	.	.	.	-5
Cn1nccc1C(=O)Nc1nc(-c2ccccn2)cs1	.	.	.	97*
CCC(Sc1nc2ncccc2[nH]1)C(=O)NC1CCC(C)CC1 (stereo not drawn)	138*	10	0	-4
COc1cc(=O)n(-c2ccc(F)cc2)nc1C(=O)N1CCN(C(c2ccccc2)c2ccccc2)CC1	.	.	.	-2
O=C(Nc1cc2ccccc2cc1NC(=O)c1ccc(Cl)cc1Cl)c1ccc(Cl)cc1Cl	.	.	.	5
O=C(OCC(=O)C12CC3CC(CC(C3)C1)C2)c1ccc(CO)cc1	-2	25*	-2	0
O=C(NCCn1cnc2ccsc2c1=O)c1cc(C2CC2)on1	.	.	.	38*
NC(=O)NC(=O)CC1SC(=NN=C2CSC(=O)N2)NC1=O (stereo not drawn)	.	.	.	74*
Nn1c(SCC(=O)Nc2ccc(F)cc2)nnc1-c1ccccn1	2	7	0	7
COC(=O)c1cccc(NC(=O)N2C[C@H]3C[C@H](C2)c2cccc(=O)n2C3)c1	.	.	.	4
Cc1cccn2c(=O)nc(SCC(=O)c3ccc(Cl)cc3)nc12	4	-2	89*	1
Oc1ccc(Cc2ccccc2)c2cccnc12	-24	2	0	9
CSc1nnc2n(CCC(=O)NCC(C)C)c(=O)c3ccccc3n12	.	.	.	-8
SMILES	MazEF act	Mtb hypoxia inh	BH1578 lux ind	SSB-PriA inh
CCN1CCCc2cc(CCNC(=O)c3ccc(Br)o3)ccc21	.	.	.	+!
COc1ccc(N=NC2C(=O)N(c3ccccc3)N=C2C)cc1 (stereo not drawn)	-5	-3	-1	43*
CCOC(=O)c1c(-c2ccc(OC)cc2)csc1N	.	.	.	40*
O=[N+]([O-])c1ccc(N=Nc2c(O)[nH]c3ccc(F)cc23)cc1	-24	2	3	5
Cc1cccc(-c2cc3nc4c(c(N5CCOCC5)n3n2)CCCC4)c1	-7	-1	i	-4
Oc1ccc(CN2CCN(c3ccccc3)CC2)c2cccnc12	2	0	-2	9
CCC(=O)c1cn(CC(=O)Nc2cccc(C)c2C)c2ccccc12	-9	7	0	3
CC(=O)NC(CSC(CC(=O)c1ccco1)c1ccc(C)cc1)C(=O)O (stereo not drawn)	249*	15	0	5
CCN(CC)Cc1cc(Nc2c3ccccc3nc3c4ccccc4n(C)c23)cc(CN(CC)CC)c1O	21	.	.	51*
COc1ccc(Nc2c([N+](=O)[O-])ccc3c2=NC2(CCCCC2)N=3)cc1	6	8	i	76*
COc1ccc(N=Nc2cc(C)c(O)c(CN3CCCCC3)c2)cc1	-4	-4	i	54*
COc1ccc(C)cc1S(=O)(=O)NCC(c1cccn1C)N1CCc2ccccc2C1 (stereo not drawn)	.	.	.	2
CC1(C)Cc2cccc(OCC(=O)N3CC(n4cc(CN5CCCC5=O)nn4)C3)c2O1	.	.	.	-3
COc1cc(C(=O)Nc2ccc(NC(=O)c3ccccc3)nc2)cc(OC)c1OC	-1	-5	1	3
CCCCc1ccc(N=NC(C(=O)Nc2ccccc2OC)=C(C)O)cc1	.	.	.	-3
CC(OC(=O)CNS(=O)(=O)c1ccc2ccccc2c1)C(=O)N(C)c1ccccc1 (stereo not drawn)	0	0	-4	1
COc1ccc(N2CCN(c3cc(=O)n(C4CCCCC4)c(=O)[nH]3)CC2)cc1	.	.	.	-3
C[C@](O)(CNC(=O)CN1C(=O)CCC1=O)c1cc2ccccc2s1	.	.	.	2
COc1cc(NC(=O)c2ccccc2)c(OC)cc1NC(=O)CN1C(=O)NC2(CCCCC2)C1=O	4	-7	-3	0
CCOC(=O)C1=C(C)NC(C)=C(C(=O)OCC)C1c1ccc(OC)cc1	0	-7	0	-13
Cc1ccc(C)c(OCC(=O)Nc2cccc(S(=O)(=O)NC3=NCCCCC3)c2)c1	-1	4	i	49*
O=C(O)c1cccc(Nc2nc(-c3ccc([N+](=O)[O-])cc3)nc3ccccc23)c1	0	0	-1	1
COc1cnc(C)[nH]c1=O	.	.	.	-18
COc1ccc(NC(=O)CON=CC(=O)Nc2ccc(C)cc2)c(OC)c1	6	26*	i	-9
CN=c1scc(-c2ccc(OC)cc2)n1/N=C(\C)c1cccnc1	4	.	0	.
Cc1cc(C)cc(NC(=O)CS(=O)(=O)c2cn(CC(=O)N3CCCC3)c3ccccc23)c1	.	.	.	50*
CS(=O)(=O)C1CCN(C(=O)NCCCc2ccccc2)CC1	.	.	.	1
COc1ccccc1NC(=O)CSc1nnc(-c2ccccn2)n1Cc1ccco1	-8	1	i	63*
Cc1ccccc1OCCC(=O)NNC(=O)c1ccccc1F	6	33*	i	3
O=C(NCCn1ccnc1-c1ncccn1)c1ccc(Cl)s1	.	.	.	5

Screening results from PubChem BioAssay.
